The source made the active and inactive calls. Unless noted, no rule for the calls is given here.
How the values were obtained:
[1] = anti-His antibody binders, primary screen, artefact control for SMM control protein annotation, biochemical, small-molecule microarray, 635 nm fluorescence (AID 1128); conditions: anti-His Alexa647 antibody binding, higher = more signal;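 also: score merges feature fluorescence with signal-to-noise for each printed compound spot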
[2] = tested on: Human papillomavirus type 1a E7 protein (residues 1-88); test: HPV1a E7 small-molecule binders, primary screen, biochemical, small-molecule microarray, residues 1-88, 635 nm (AID 1129); conditions: small-molecule microarray binding, fluorescence 635 nm; higher = more signal
[3] = biological target: Focal adhesion kinase 1 (Homo sapiens) (UniProt Q05397); test: small-molecule microarray binders of FAK, primary screen, biochemical, 635/667 nm fluorescence, BSA, DTT (AID 1130); conditions: PTK2 binding, 635 nm fluorescence, higher = more signal;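 also: composite of spot emission at 667 nm and signal to noise over triplicate slides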
Sequence of Focal adhesion kinase 1 (Homo sapiens) (Q05397 whole entry, looked up): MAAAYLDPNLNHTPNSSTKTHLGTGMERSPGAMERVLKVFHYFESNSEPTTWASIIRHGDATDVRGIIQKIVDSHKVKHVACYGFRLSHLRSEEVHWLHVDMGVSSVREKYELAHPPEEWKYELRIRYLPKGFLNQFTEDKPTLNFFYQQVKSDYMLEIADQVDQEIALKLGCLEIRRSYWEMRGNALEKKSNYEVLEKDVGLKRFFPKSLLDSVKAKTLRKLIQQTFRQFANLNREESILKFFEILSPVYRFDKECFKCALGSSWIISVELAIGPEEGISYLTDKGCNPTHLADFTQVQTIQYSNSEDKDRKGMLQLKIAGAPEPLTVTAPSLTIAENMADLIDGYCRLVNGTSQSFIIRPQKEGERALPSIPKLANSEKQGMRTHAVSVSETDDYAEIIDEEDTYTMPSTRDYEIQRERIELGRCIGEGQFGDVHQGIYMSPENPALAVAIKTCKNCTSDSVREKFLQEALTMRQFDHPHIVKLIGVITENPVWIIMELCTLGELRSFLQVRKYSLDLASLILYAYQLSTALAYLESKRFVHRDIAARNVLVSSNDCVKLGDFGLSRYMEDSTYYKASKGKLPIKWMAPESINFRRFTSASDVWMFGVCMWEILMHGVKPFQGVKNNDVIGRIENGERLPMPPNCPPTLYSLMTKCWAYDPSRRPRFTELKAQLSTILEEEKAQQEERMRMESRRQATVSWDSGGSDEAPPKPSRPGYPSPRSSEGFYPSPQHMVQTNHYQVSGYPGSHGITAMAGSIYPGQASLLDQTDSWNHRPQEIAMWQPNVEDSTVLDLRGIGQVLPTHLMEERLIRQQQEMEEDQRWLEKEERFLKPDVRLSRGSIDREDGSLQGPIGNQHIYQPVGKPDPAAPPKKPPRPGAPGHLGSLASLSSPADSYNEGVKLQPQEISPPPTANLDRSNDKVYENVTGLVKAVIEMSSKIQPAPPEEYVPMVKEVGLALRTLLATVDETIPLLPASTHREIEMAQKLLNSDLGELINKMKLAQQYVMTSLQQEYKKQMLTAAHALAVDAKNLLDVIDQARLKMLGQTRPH

[4] = tested on: Fibrinogen (Alexa647-labelled); test: fibrinogen binders on compound microarrays, profiling panel, artefact control for SMM control-protein annotation, biochemical, small-molecule microarray, 635/667 nm fluorescence (AID 1131); conditions: fibrinogen-A647 binding fluorescence, higher = more signal;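 also: z-score merges 667 nm fluorescence with per-spot signal-to-noise over triplicate slides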
[5] = biological target: Follistatin (Homo sapiens) (UniProt P19883); test: follistatin binders on small-molecule microarrays, primary screen, biochemical, small-molecule microarray, 635/667 nm fluorescence (AID 1132); conditions: FST binding, 635 nm fluorescence, higher = more signal
Sequence of Follistatin (Homo sapiens) (P19883 whole entry, looked up): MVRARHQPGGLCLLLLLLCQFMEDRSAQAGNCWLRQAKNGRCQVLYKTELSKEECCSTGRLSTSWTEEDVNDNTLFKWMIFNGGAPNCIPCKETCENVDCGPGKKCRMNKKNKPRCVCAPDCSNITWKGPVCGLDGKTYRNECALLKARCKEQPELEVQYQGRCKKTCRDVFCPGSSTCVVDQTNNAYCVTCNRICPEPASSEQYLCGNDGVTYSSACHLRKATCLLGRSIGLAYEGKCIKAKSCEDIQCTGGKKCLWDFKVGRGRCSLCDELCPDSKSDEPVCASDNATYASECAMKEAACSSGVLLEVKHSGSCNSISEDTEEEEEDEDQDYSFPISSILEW

[6] = biological target: Fibroblast growth factor 2 (Homo sapiens) (UniProt P09038); test: FGF2 binders on small-molecule microarrays, primary screen, biochemical, small-molecule microarray, 635/667 nm fluorescence (AID 1133); conditions: small-molecule microarray binding, FGF2, fluorescence 635/667; higher = more signal
Sequence of Fibroblast growth factor 2 (Homo sapiens) (P09038 whole entry, looked up): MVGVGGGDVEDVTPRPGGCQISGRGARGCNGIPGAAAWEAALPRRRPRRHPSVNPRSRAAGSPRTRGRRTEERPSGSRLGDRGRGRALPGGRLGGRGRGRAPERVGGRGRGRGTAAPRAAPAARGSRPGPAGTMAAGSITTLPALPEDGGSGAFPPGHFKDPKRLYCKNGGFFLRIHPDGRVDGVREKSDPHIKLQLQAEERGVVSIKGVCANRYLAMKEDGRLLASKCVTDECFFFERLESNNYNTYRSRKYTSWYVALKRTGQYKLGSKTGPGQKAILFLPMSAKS

[7] = mitochondrial membrane potential change in A549 cells, profiling panel, cell-based, JC-1 fluorescence, basal, 24 h, 100 nL (AID 1138); conditions: higher = more signal;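 also: A549 lung adenocarcinoma cells under basal conditions with no added stimulus; test concentration not given here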
Lefty1 = Lefty1 binders on small-molecule microarrays, primary screen, biochemical, small-molecule microarray, 635/667 nm fluorescence (AID 1139); conditions: small-molecule microarray binding, fluorescence 635/667; higher = more signal
[8] = tested on: wheat germ agglutinin (Triticum aestivum), Alexa647-labelled; test: wheat germ agglutinin binders on compound microarrays, profiling panel, artefact control for SMM control-protein annotation, biochemical, small-molecule microarray, 635/667 nm fluorescence (AID 1140); conditions: WGA-A647 binding, 635 nm fluorescence, higher = more signal;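 also: score merges 667 nm feature emission with signal to noise over triplicate slides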
[9] = biological target: Luciferin 4-monooxygenase (Photinus pyralis) (UniProt P08659); test: firefly luciferase enzyme inhibitors, primary screen, biochemical, luminescence, purified enzyme, 2006 set (AID 1141); conditions: SteadyGlo luminescence, 30 min, higher = more signal, called active from +8 up or from −8 down;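 also: cell-free assay with purified firefly luciferase at 100 ng per well in PBS; test concentration not given here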
Sequence of Luciferin 4-monooxygenase (Photinus pyralis) (P08659 whole entry, looked up): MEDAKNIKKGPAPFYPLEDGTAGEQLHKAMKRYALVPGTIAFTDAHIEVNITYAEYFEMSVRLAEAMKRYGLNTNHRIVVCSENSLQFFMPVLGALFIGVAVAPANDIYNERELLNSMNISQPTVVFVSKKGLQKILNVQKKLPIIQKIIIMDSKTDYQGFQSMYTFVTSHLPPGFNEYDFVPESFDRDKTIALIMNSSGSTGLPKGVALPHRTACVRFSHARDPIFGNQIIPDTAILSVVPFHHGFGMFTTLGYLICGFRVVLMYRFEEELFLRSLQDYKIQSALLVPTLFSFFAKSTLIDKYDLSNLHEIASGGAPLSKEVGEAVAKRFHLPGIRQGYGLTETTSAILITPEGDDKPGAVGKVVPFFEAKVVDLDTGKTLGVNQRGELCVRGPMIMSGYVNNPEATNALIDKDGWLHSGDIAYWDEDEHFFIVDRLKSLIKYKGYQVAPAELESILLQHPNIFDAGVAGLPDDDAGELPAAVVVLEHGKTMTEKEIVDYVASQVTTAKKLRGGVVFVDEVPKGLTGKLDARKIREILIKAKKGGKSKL

[10] = tested on: Wnt5a (protein binding on small-molecule microarray); test: Wnt5a binders on small-molecule microarray, primary screen, biophysical, 635/667 nm fluorescence (AID 1142); conditions: 635 nm fluorescence, higher = more signal;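 also: fluorescence read at 667 nm with signal to noise per printed feature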
[11] = cell viability in Huh7 cells, primary screen, cytotoxicity control for HCV replication inhibitor project, CellTiter-Glo luminescence, basal, 48 h (AID 1143); conditions: Huh7 HCV replicon, higher = more signal, called active from +8 up or from −8 down;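 also: Huh7 hepatoma cells carrying a hepatitis C replication reporter with no stimulus; test concentration not given here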
[12] = P. aeruginosa biofilm formation inhibitors, primary screen, PAO1 strain, BacTiter-Glo luminescence, LB-PBS (AID 1144); conditions: 12 h, higher = more signal
[13] = CREB reporter modulators without forskolin, primary screen, cell-based, PC12, CRE-LacZ reporter, unstimulated (AID 1145); conditions: no forskolin, luminescence, 4.5 h, higher = more signal, called active from +8 up or from −8 down
[14] = CREB reporter modulators under forskolin, primary screen, cell-based, PC12, CRE-LacZ reporter, forskolin-stimulated (AID 1146); conditions: luminescence, 4.5 h, higher = more signal, called active from +8 up or from −8 down;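 also: PC12 cells with 6xCRE LacZ reporter stimulated by forskolin 10 µM; beta-galactosidase reporter signal reflecting CREB driven transcription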
[15] = biological target: Streptavidin (Streptomyces avidinii) (UniProt P22629); test: streptavidin binders on small-molecule microarray, primary screen, artefact control for SMM compound annotation, biophysical, 635/667 nm fluorescence (AID 1147); conditions: streptavidin binding, higher = more signal;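 also: signal reflects streptavidin binding to arrayed compounds as a control protein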
Sequence of Streptavidin (Streptomyces avidinii) (P22629 whole entry, looked up): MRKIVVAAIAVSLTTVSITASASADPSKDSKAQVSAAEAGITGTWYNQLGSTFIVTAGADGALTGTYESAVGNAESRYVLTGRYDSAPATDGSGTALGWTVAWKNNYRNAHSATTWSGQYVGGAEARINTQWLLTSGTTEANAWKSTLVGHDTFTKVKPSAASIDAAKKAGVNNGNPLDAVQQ

[16] = small-molecule binders of probe aInhba, primary screen, biochemical, small-molecule microarray, 635/667 nm fluorescence (AID 1148); conditions: higher = more signal;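 also: score merges 667nm spot fluorescence with signal-to-noise for antibody binding to printed compounds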
Torsin-1A (Homo sapiens) [17] = biological target: Torsin-1A (Homo sapiens) (UniProt O14656); test: torsin A binders from cell lysate, primary screen, small-molecule microarray, wild-type, 635/667 nm (AID 1149); conditions: COS7 hTOR1A-WT lysate, 635 nm fluorescence, higher = more signal
Sequence of Torsin-1A (Homo sapiens) (O14656 whole entry, looked up): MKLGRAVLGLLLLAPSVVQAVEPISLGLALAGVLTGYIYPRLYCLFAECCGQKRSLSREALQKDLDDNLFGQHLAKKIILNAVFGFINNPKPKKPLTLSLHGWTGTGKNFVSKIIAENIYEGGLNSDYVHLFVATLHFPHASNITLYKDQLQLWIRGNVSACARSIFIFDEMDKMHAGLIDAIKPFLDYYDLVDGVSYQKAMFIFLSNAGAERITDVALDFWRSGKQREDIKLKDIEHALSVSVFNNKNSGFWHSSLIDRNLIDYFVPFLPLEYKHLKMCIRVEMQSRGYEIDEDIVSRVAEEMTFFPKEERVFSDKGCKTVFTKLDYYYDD

Torsin-1A (Homo sapiens) [18] = biological target: Torsin-1A (Homo sapiens) (UniProt O14656); test: small-molecule binders of mutant TOR1A in lysate, primary screen, cell lysate, small-molecule microarray, COS7 lysate, 635/667 nm fluorescence (AID 1150); conditions: COS7 hTOR1A mutant lysate, 635 nm fluorescence, higher = more signal;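 also: score pools 667 nm emission and signal to noise measuring lysate protein binding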
[19] = tested on: Sonic hedgehog protein (Shh); test: small-molecule binders of Shh protein, primary screen, biochemical, small-molecule microarray, 635/667 nm fluorescence (AID 1151); conditions: small-molecule microarray binding, 635 nm fluorescence; higher = more signal;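 also: Shh protein binding to compounds spotted on small-molecule microarray slides; score combines spot fluorescence intensity with signal-to-noise across triplicate slides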

Structure (SMILES)	composite z-score [1]	composite z-score [2]	composite z-score [3]	composite z-score [4]	composite z-score [5]	composite z-score [6]	z-score [7]	composite z-score (Lefty1)	composite z-score [8]	z-score [9]	composite z-score [10]	z-score [11]	z-score [12]	z-score [13]	z-score [14]	composite z-score [15]	composite z-score [16]	composite z-score (Torsin-1A (Homo sapiens) [17])	composite z-score (Torsin-1A (Homo sapiens) [18])	composite z-score [19]
COC(=O)[C@@]1(Cc2ccc(F)cc2)[C@@H]2C(=CC(=O)[C@H]2CC(=O)C(=O)N2CCCC2)CN1C(=O)c1ccccc1	0.323	1.24	0.348	0.998	1.26	0.674	0.711	0.903	1.23	-8.12 (active)	1.74	-4.86 (inactive)	0.137 (inactive)	-0.189 (inactive)	1.86 (inactive)	0.696	0.731	0.448	1.01	1.82
CC(C)(C)OC(=O)CC[C@]1(C(N)=O)N=C(c2ccc(OCCCO)cc2)O[C@H]1c1ccccc1N=[N+]=[N-]	2.8	0.977	0.178	0.746	1.2	0.38	-0.12	-0.512	1.1	-8.33 (active)	0.641	-0.284 (inactive)	0.303 (inactive)	1.05 (inactive)	-0.677 (inactive)	1.49	0.0966	0.448	0.424	-0.74
COc1cccc(C)c1NC(=O)O[C@H]1[C@H](OC(=O)Nc2ccc3c(c2)OCO3)[C@H](OC(=O)Nc2ccc3c(c2)OCO3)[C@@H](OC)O[C@@H]1CO	1.61	1.27	0.197	0.993	1.3	0.662	0.123	0.802	0.7	-6.86 (inactive)	0.469	-2.59 (inactive)	1.05 (inactive)	0.558 (inactive)	-1.04 (inactive)	1.2	0.226	-0.148	0.533	2.02
O=C1C2C=CC(C(O)C(c3ccccc3)c3ccccc3)N(Nc3ccccc3F)C2C(=O)N1c1ccccc1 (stereo not given)	1.65	1.24	0.22	0.97	1.2	0.158	-1.18	0.667	1.1	0.294 (inactive)	0.739	-1.16 (inactive)	0.712 (inactive)	2.73 (inactive)	0.993 (inactive)	1.58	0.0183	1.02	0.895	0.868
C=CCNC(=O)[C@H]1[C@@H]2C(=O)O[C@@H](c3ccccc3)[C@@H](c3ccccc3)N2[C@@H](c2ccc(OCCO)cc2)[C@]12C(=O)Nc1ccc(C#Cc3ccc(OC)cc3)cc12	1.38	1.23	0.905	0.965	1.37	0.977	-1.7	0.811	1.14	0.152 (inactive)	0.4	-3.41 (inactive)	-0.832 (inactive)	0.478 (inactive)	0.237 (inactive)	0.918	0.165	0.44	0.471	0.974
Cc1ccc(S[C@]2(C(=O)NCC(C)C)CC(=O)N(C(C)C)[C@@H]2c2ccc(CO)cc2I)cc1	-1.38	-0.807	-0.0038	-0.942	-0.888	0.101	-0.294	-1.16	-0.353	-0.965 (inactive)	0.241	-1.44 (inactive)	0.502 (inactive)	0.0909 (inactive)	0.205 (inactive)	-0.807	-0.173	-0.782	-0.607	-1.07
COCCOC(=O)N1C(=O)[C@@]2(c3cc(C#CCNC(N)=O)ccc31)[C@H](C(=O)N1CCN(c3ncccn3)CC1)[C@H]1C(=O)O[C@H](c3ccccc3)[C@H](c3ccccc3)N1[C@@H]2c1ccc(O)cc1	-0.031	-0.937	-0.305	-1	-0.974	-0.623	0.284	-1.19	0.0548	0.0121 (inactive)	-0.546	-0.375 (inactive)	-1.09 (inactive)	0.484 (inactive)	-0.26 (inactive)	-1.21	-0.4	-0.827	-0.859	-0.448
COCCCNC(=O)[C@]1(Cc2ccccc2CN=[N+]=[N-])N=C(c2ccc(OCCCO)cc2)O[C@@H]1c1ccccc1N=[N+]=[N-]	2.6	1.2	0.641	0.927	0.564	0.854	0.398	-0.108	1.2	-6.03 (inactive)	0.693	-4.12 (inactive)	0.206 (inactive)	2 (inactive)	-0.786 (inactive)	0.437	0.4	0.637	0.557	-0.448
COc1ccc(NN2C(C(O)c3ccc(F)cc3)C=CC3C(=O)N(C4CCCCC4)C(=O)C32)cc1 (stereo not given)	0.683	1.25	0.382	0.997	1.15	0.314	-0.462	0.174	1.14	0.613 (inactive)	0.0942	-0.591 (inactive)	-0.796 (inactive)	1.24 (inactive)	1.08 (inactive)	1.58	0.112	0.638	0.197	0.244
COc1ccc([Si](C)(C)[C@H]2[C@H](CCO)O[C@@]3(C(=O)N(Cc4ccccc4)c4ccc(NC(=O)[C@H](C)O)cc43)[C@@H]2C)cc1	0.779	1.16	0.361	0.967	0.578	-0.145	-0.924	0.575	0.75	-0.355 (inactive)	0.571	-7.85 (inactive)	-1.29 (inactive)	20.8 (active)	1.12 (inactive)	0.0684	0.0659	0.569	0.437	1.33
